Unmarked numbers belong to inactive results.
Test system: Meloidogyne hapla J2
Experiment: proportion of mobile M. hapla J2 relative to DMSO control (fraction of DMSO control); higher = more viable, less nematicidal, active = 0.7 or less
Settings: 60 µM; 5 days; temperature: 20 °C
Procedure, shortened: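 Two biological replicates were run and averaged, each on 96-well plates in which about 25 M. hapla J2 sat in distilled water per well. Compound was pinned in to give 60 µM final and 0.6% v/v DMSO, and the sealed plates were shaken at 200 rpm and 20 °C for 5 days before 2 µL 1 M NaOH was added. Mobility was scored microscopically and divided by the mean from the plate's DMSO-only wells, of which there were eight.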

Compound	proportion of mobile M. hapla J2
CCOc1ccccc1-c1nc(-c2cccc(C)c2)no1	0.982
CCOC(=O)c1sc(NC(=O)CSc2nnc(-c3ccc(Cl)cc3)o2)c(C(=O)OCC)c1C	0.906
CC(Oc1ccccc1)c1nc(-c2cccnc2)no1 (centres undefined)	1.06
Cc1cccc(-c2noc(COc3ccc(Cl)cc3)n2)c1	1.04
COc1cccc(-c2noc(COc3cccc(C)c3)n2)c1	0.995
CC(C)(C)c1ccc(-c2noc(COc3ccccc3)n2)cc1	0.776
Cc1ccccc1-c1noc(-c2ccccc2C(=O)NCc2ccccc2)n1	0.874
CN(C(=O)CSc1nnc(-c2ccccc2)o1)c1ccccc1	1.02
Clc1ccc(SCc2nc(-c3cccnc3)no2)cc1	0.938
Brc1ccc(-c2noc(-c3ccco3)n2)o1	0.801
COc1cccc(-c2noc(CSc3ccc(Cl)cc3)n2)c1	1.03
Cc1ccc(-c2nnc(SCc3ccccc3C#N)o2)cc1	0.937
CC(C)(C)C(=O)CSc1nnc(-c2ccc(Cl)cc2Cl)o1	0.873
CCOc1nc(-c2ccccc2)ccc1-c1noc(CC)n1	0.998
Fc1cccc(Cl)c1CSc1nnc(-c2ccccc2Cl)o1	0.988
Cc1ccccc1CSc1nnc(-c2ccccc2)o1	1.02
COc1nc(-c2ccccc2)ccc1-c1noc(C(C)C)n1	0.776
Clc1ccc(OCc2nc(-c3ccccc3)no2)c(Br)c1	1.02
COc1ccccc1-c1nc(-c2ccc(Cl)cc2)no1	0.934
Cc1cccc(-c2noc(-c3ccc(C)c(Cl)c3)n2)c1	1.01

Compound	proportion of mobile M. hapla J2
COc1cccc(NC(=O)c2ccccc2-c2nc(-c3ccccc3Cl)no2)c1	0.918
COc1ccc(-c2noc(COc3ccc(Br)c(C)c3)n2)cc1	0.972
O=C(CSc1nnc(-c2ccccc2)o1)NC1CCCCC1	1.01
Cc1ccc(CSc2nnc(-c3ccco3)o2)c(C)c1	0.687 (active)
Cc1cccc(-c2noc(-c3ccc4c(c3)OCO4)n2)c1	0.974
Cc1cc(Cl)ccc1OCc1nc(-c2cccnc2)no1	1
CCCc1nnc(CSc2nnc(-c3ccc(Cl)cc3)o2)o1	0.983
c1csc(-c2nnc(-c3cccs3)o2)c1	0.754
Cc1ccc(-c2nc(-c3ccccc3Cl)no2)cc1	0.998
O=C(CSc1nnc(-c2ccncc2)o1)Nc1ccccc1Cl	0.724
Clc1ccc(-c2nc(-c3cccnc3)no2)c(Cl)c1	1.04
COc1ccccc1-c1nc(-c2ccccc2)no1	1
Cc1cccc(-c2noc(-c3ccccc3Cl)n2)c1	0.894
O=C(CSc1nnc(-c2cccnc2)o1)c1ccc(Br)cc1	1.04
COc1ccc(-c2nnc(SCc3ccc(C#N)cc3)o2)cc1	0.942
Cc1ccc(-c2nc(-c3cccnc3)no2)c(C)c1	1.1
Cc1ccccc1OCc1nc(-c2ccc(NC(=O)c3ccc(Br)o3)cc2)no1	0.726
Cc1cc(OCc2nc(-c3cccnc3)no2)ccc1Cl	0.942
CCOc1ccccc1-c1nnc(SCc2ccccc2)o1	0.891
